From PubChem BioAssay (NCI)
This is part of a sample that, as a whole, favours compounds with a hit. Of some 83,000 tested, about 20% had one in any assay.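 In brief: 96-well plates, 48 h treatment, single concentration, percent growth endpoint.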 A number with no mark means an inactive call. Activity calls are given as the source filed them. How the source made its calls: active means growth percent below 10; inactive means the rest.

What was measured:
Experiment in all cases: NCI-60 one-dose screen, 48 h (100 = growth as untreated, 0 = no growth, -100 = all killed)
Conditions in all cases: 10 µM unless noted
[1] = tested on: RPMI-8226 leukemia
[2] = tested on: OVCAR-8 ovarian
[3] = tested on: OVCAR-5 ovarian
[4] = tested on: OVCAR-4 ovarian
[5] = tested on: SK-OV-3 ovarian
[6] = tested on: OVCAR-3 ovarian
[7] = tested on: HS 578T breast
[8] = tested on: NCI/ADR-RES ovarian
[9] = tested on: T-47D breast
[10] = tested on: MDA-MB-435 melanoma
[11] = tested on: SW-620 colon
[12] = tested on: MCF7 breast
[13] = tested on: HCT-116 colon
[14] = tested on: HCC-2998 colon
[15] = tested on: KM12 colon
[16] = tested on: IGROV1 ovarian
[17] = tested on: BT-549 breast

| SMILES | growth [1] | growth [2] | growth [3] | growth [4] [%] | growth [5] [%] | growth [6] | growth [7] | growth [8] | growth [9] | growth [10] | growth [11] | growth [12] | growth [13] | growth [14] | growth [15] | growth [16] | growth [17] |
| --- | --- | --- | --- | --- | --- | --- | --- | --- | --- | --- | --- | --- | --- | --- | --- | --- | --- |
| CCCOc1nc(SCCC)nc2c1cnn2-c1ccccc1 | 152% | 99.2% | 89.2% | 99.6 | 106 | 94.8% | 126% | 96% | 115% | 104% | 103% | 101% | 105% | 99.6% | 105% | – | – |
| Cn1/c(=N/NC(N)=S)ccc2ccccc21 | 78.2% | 74.6% | 99% | 93.3 | 107 | 44.1% | 103% | 77% | 52.9% | 99.8% | 84.5% | 37.4% | 7.01% (active) | 112% | 103% | 44.7% | 100% |
| O=c1[nH]c2c(s1)CCCC2CN1CCCCC1 (stereo unspecified) | 103% | 113% | 89.2% | 113 | 86.6 | 111% | 105% | 99% | – | 107% | 114% | 96.3% | 76.8% | 100% | 108% | 120% | 72.6% |
| CS(=O)(=O)OCCN(CCOS(C)(=O)=O)c1ccc(/C=N/Nc2ccc([N+](=O)[O-])cc2[N+](=O)[O-])cc1 | 82.3% | 76.4% | 97.8% | 93.1 | 101 | 107% | – | 73% | 76% | 94.1% | 73.4% | 66.5% | 83.9% | 80.2% | – | 72% | 99.3% |
| C1=C2CNCC3=Cc4ccc5ccccc5c4OC23Oc2c1ccc1ccccc21 | 70.5% | 53.9% | 70% | – | – | -19.1% (active) | 52.5% | -21.4% (active) | 66.7% | -69.7% (active) | 8.75% (active) | 12% | 11.1% | 56.9% | 15.2% | 39.9% | 79.9% |
| CCOC(=O)C1=C(C)NC(C)=C(C(=O)OCC)C1c1cc(Br)c(O)c(OC)c1 | 29.9% | 25.2% | 66.7% | 47.4 | 16.9 | – | 4.37% (active) | -14.5% (active) | 43.8% | -33.7% (active) | 24.6% | 29.3% | 24.5% | 63.6% | 23.6% | 49.9% | 15.3% |
| CCN(CCNc1cc(OC)cc2cccnc12)CCc1ccccc1 | 81.6% | 85.2% | 93.9% | 19.1 | 74.6 | 79% | 85.6% | 81.1% | – | 104% | 70.7% | 0.943% (active) | 59.8% | 88.5% | 85.6% | 94.6% | 87.6% |
| Nc1nnc2cc(Cl)ccc2n1 | 68.9% | 105% | 105% | 111 | 96.5 | 145% | 86.4% | 96.3% | 93.1% | 106% | 96.5% | 88.7% | 101% | 110% | 97% | 96.3% | 114% |
| COC(=O)C1NC(=S)N(c2ccc(Cl)cc2)C1/C=C/c1ccccc1 (stereo unspecified) | 95.8% | 101% | 99.8% | – | – | 101% | 107% | 90% | 88.2% | 85.5% | 108% | 101% | 95.6% | 93.2% | 96% | 106% | 93.8% |
| COc1ccc(OC)c(/C=C/[C@H]2O[C@@H](C)[C@H](O)[C@@H]2O)c1 | 95.3% | 109% | 112% | – | – | 125% | 111% | 108% | 96% | 100% | 113% | 101% | 101% | 108% | 112% | 105% | 104% |
| O=C(N/N=C/c1cccc(O)c1)c1ccccc1Nc1cccc(C(F)(F)F)c1 | 87.5% | 75% | 92.3% | – | 78.4 | 62.1% | 91.8% | 83.4% | 52% | 88.8% | 95.1% | 73.4% | 83.4% | 82.7% | 81.5% | 95.3% | 67.3% |
| O=C(Nc1ccc(Cl)cc1)Nc1ccc(Cl)c(Cl)c1 | -27.6% (active) | 21.2% | 23.9% | 21.8 | 20.2 | -31% (active) | 33% | -18.8% (active) | -12.2% (active) | 7.4% (active) | 14.4% | -4.33% (active) | 5.23% (active) | – | 6.34% (active) | 21.5% | 43.3% |
| Cn1ncc2c(Nc3ccccc3Cl)nc(Cl)nc21 | 62.1% | 113% | 96.4% | 96.3 | 104 | 164% | 136% | 100% | 99.7% | 113% | 126% | 104% | 99.4% | 109% | 126% | – | – |
| COc1cccc(/C=C2\COc3ccc(-c4ccccc4)cc3C2=O)c1 | -31.4% (active) | 3.02% (active) | 49.6% | 65.2 | 74.3 | -44% (active) | -9.75% (active) | 5.38% (active) | -6.21% (active) | -25.8% (active) | -55.6% (active) | -3.38% (active) | -23.8% (active) | 19.4% | -37.3% (active) | 4.34% (active) | 13.1% |
| O=C(O)/C=C\C(=O)N1C/C(=C\c2ccccc2Cl)C(=O)/C(=C/c2ccccc2Cl)C1 | 3.9% (active) | 4.98% (active) | 2.41% (active) | – | – | -37.7% (active) | 47.1% | 4.6% (active) | 7.54% (active) | -11.3% (active) | -50% (active) | 3.37% (active) | -97.2% (active) | -91.8% (active) | -71.9% (active) | 1.94% (active) | -57% (active) |
| O=C(Nc1ccccc1)Oc1ccccc1-c1ccccc1 | 96.5% | 98.4% | 90.5% | 103 | 80.1 | 106% | 93.3% | 99.9% | – | 99.9% | 99.5% | 95.5% | 77.6% | 107% | 107% | 107% | 76.3% |
| COc1ccccc1/C=C1\COc2ccc(-c3ccccc3)cc2C1=O | -37.3% (active) | 36.1% | 104% | 76.1 | 50.7 | -29% (active) | 38.9% | -45.6% (active) | – | -45% (active) | 16.8% | -9.07% (active) | 5.64% (active) | 51.6% | -32% (active) | 56.6% | 12% |
| CO[C@@H]1[C@H](N(C)C(=O)c2ccccc2)C[C@@H]2O[C@]1(C)n1c3ccccc3c3c4c(c5c6ccccc6n2c5c31)C(=O)NC4=O | 67.1% | 54% | 57% | – | – | 46.7% | 20.5% | 42.9% | 40.5% | 45.9% | 18.6% | 42% | 25.8% | 61.9% | 21.8% | 7.2% (active) | 45% |
| O=C1/C(=C\c2cn(Cc3ccccc3)c3ccc(Br)cc23)c2ccccc2N1c1c(Cl)cccc1Cl | 104% | 98% | 99% | 91.9 | 101 | 119% | 110% | 98.4% | 94.5% | 105% | 108% | 96.7% | 94.7% | 106% | 104% | 105% | 106% |
| O=C1/C(=C/c2ccc(O)cc2)COc2ccc(-c3ccccc3)cc21 | -29.7% (active) | 71.9% | 102% | – | 107 | 56.5% | 88.2% | 78.2% | 30.8% | 60.7% | 76.4% | 34.2% | 32.1% | 82% | 19.4% | 51.6% | 80.9% |
